This passage reports Potency results from PubChem BioAssay AID504832 (National Center for Advancing Translational Sciences (NCATS), 2011).

The whole screen tested about 310,000 compounds, of which about 18,000 (5.8%) were called active. Not shown: some 22% with an inconclusive outcome. Calls follow the shape of the dose curve; as a rule, active = well fitted inhibition curve with a large enough effect; inconclusive = small, poorly fitted or top-dose-only effect, or another doubt; inactive = no such curve, though single readings can be large or run the other way. The entries come from a sample that favours actives as a whole. Where a call stands in place of a potency, no number is given.
Potency is read from the fitted curve at half-maximal effect.

This assay in a line: Primary qHTS for delayed death inhibitors of the malarial parasite plastid, 48 hour incubation. The following applies: P. falciparum luciferase growth in erythrocytes; series mostly up to 28.7 µM. The source says:
The goal of this screen is to discover new antimalarial compounds that act by inhibiting the development of the apicoplast in the malarial parasite Plasmodium falciparum. The biochemical processes that make this organelle essential for erythrocytic stage parasites are not well understood. However, antibiotics such as azithromycin and tetracycline, which target the apicoplast translational machinery, have a potent antimalarial effect.
We have developed a cell-based assay that measures parasite growth based on the expression of an integrated copy of a firefly luciferase reporter. To detect small molecules that cause this "delayed death" phenotype, erythrocytes infected with the luciferase-expressing parasites were incubated with compounds for either one or two generations, corresponding to 48 and 96 hours, respectively. Compounds that inhibit parasite growth in the second generation, but not the first, should be enriched in antimalarials that target the apicoplast. Growth inhibition is detected by a decrease in luciferase activity.
Assay Provider: David Fidock and Eric Ekland, Columbia University
Keywords: NIH Roadmap, MLPCN, MLI, MLSMR, qHTS, NCGC, qHTS, malaria, luciferase, viability
Four microliters of culture medium (RPMI 1640 with 0.5% w/v Albumax (GIBCO), 24 mM sodium bicarbonate and 10 ug/mL gentamycin) were dispensed by a Multi-drop Combi into white solid 1536-well plates (Grenier) and 23 nL compound was added by a pin tool. Four microliters of infected erythrocytes (2% hematocrit, 0.1% parasitemia final concentration) in culture medium were dispensed and the plates incubated for 48 hours at 37 C in 5% CO2. Two microliters of luciferase detection reagent was added and luminescence was detected by a ViewLux (PerkinElmer) reader.
In general terms: Quantitative high-throughput screening tests each substance at several concentrations.
Consider `COc1ccccc1C(=O)N1CC2(C)CC1CC(C)(C)C2` (configuration not stated), for which the Potency result was “inactive”.
In the case of `Cn1c(SCc2ccc(F)cc2)nnc1-c1ccncc1` it was “inactive”; in that of `C=CCn1c(C)cc(C(=O)CN2C(=O)c3ccccc3C2=O)c1C`, “inactive”; in that of `CN(C)CCN(C(=O)C1=COCCO1)c1nc2ccc(Cl)cc2s1`, “inactive”.
As for `O=C(Nc1ccc(Br)cc1)c1cc(S(=O)(=O)Nc2ccccn2)ccc1Cl`, the Potency entry was “inactive”.
In the case of `Cc1cc(C)c2nc3nc(C)cc(C)c3c(N)c2c1` it was 2.33 µM (active).
Regarding `NS(=O)(=O)c1ccc(N=Nc2c(O)[nH]c3ccc(Br)cc23)cc1`, the Potency entry was “inactive”.
In the case of `c1ccc(NCc2cccc3ccccc23)nc1` it was “inactive”; in that of `COc1cc(/C=C2\SC(=S)N(Nc3ncc(C(F)(F)F)cc3Cl)C2=O)cc(OC)c1OC`, “inactive”.
On to `CC1=C(C(=O)OC2CCCCC2)C(c2ccccc2F)NC(=O)N1` (configuration not stated), for which the Potency entry is “inactive”.
In the case of `CC[C@]1([C@H]2O[C@@H]([C@@H]3O[C@](O)(CO)[C@@H](C)C[C@H]3C)C[C@H]2C)CC[C@@H]([C@]2(C)CC[C@@]3(C[C@@H](O)[C@@H](C)[C@@H]([C@H](C)[C@H](OC)[C@H](C)C(=O)O)O3)O2)O1` it was 0.0169 µM (active).
On to `COc1ccccc1CSc1nc2ccccc2[nH]1`, for which the Potency entry is “inactive”.
Under `COc1ccc(C(CNC(=O)COc2ccccc2OC)N2CCCCC2)cc1` (configuration not stated) stands “inactive”; under `COc1ccc(/C=C/C(=O)Nc2ccc3c(c2)OCCO3)cc1OC`, “inactive”; under `Cc1ccc(CN2CCCC(C(=O)c3ccc4c(c3)OCO4)C2)cc1C` (configuration not stated), “inactive”.
In the case of `Cc1ccc(C(=O)OCC(=O)NCc2cc(C)c(O)c(C)c2)cc1S(=O)(=O)N1CCCCC1` it was 8.28 µM (active).
Under `CCCc1c(C(=O)N/N=C(\C)CCc2ccc(OC)cc2)nnn1-c1nonc1N` stands “inactive”; under `Cc1cccc(C)c1NC(=O)CNC(=O)c1c(C)nn(-c2ccccc2)c1C`, “inactive”; under `CC(C)=CCN1CCN(Cc2cc3ccccc3[nH]2)CC1CCO` (configuration not stated), “inactive”.
In the case of `O=C(NCCCN1CCCC1=O)c1cccc(S(=O)(=O)NCc2ccccc2)c1`, the Potency entry is “inactive”.
As for `CSc1ccccc1NC(=O)C(C)N1C(=O)c2ccccc2S1(=O)=O` (configuration not stated), the Potency entry is “inactive”.
In the case of `Cc1ccc(C)c(C(C)NC(=O)C2CCCO2)c1` (configuration not stated), the Potency result is “inactive”.
In the case of `O=S(=O)(c1cccs1)N1CCN(CCOc2ccccc2)CC1`, the Potency entry is “inactive”.
Under `Cc1ccc(-c2cc(C(F)(F)F)n3ncc(C(=O)N4CCCCC4c4cccnc4)c3n2)cc1` (configuration not stated) stands 1.65 µM (active); under `CC1CCc2[nH]c3ccc(C(=O)N(C)CC(=O)Nc4cccc(F)c4)cc3c2C1` (configuration not stated), “inactive”.
In the case of `CC(Oc1cc2oc(=O)c3c(c2cc1Cl)CCCC3)C(=O)NCc1ccncc1` (configuration not stated) it was “inactive”; in that of `CN(C)S(=O)(=O)c1ccc(N2CCCC2)c(C(=O)Nc2ccc(Br)cc2F)c1`, 5.22 µM (active).
As for `O=C(Nc1ccc(S(=O)(=O)N2CCCCC2)cc1)c1cnccn1`, the Potency entry is “inactive”.
In the case of `Cc1cc(C)nc(S/C=C/C(=O)c2ccccc2)n1` it was “inactive”; in that of `CC1=C(C(=O)OCC2CCCCC2)C(c2ccc(F)cc2)NC(=O)N1` (configuration not stated), “inactive”; in that of `COCC1CCN(C(=O)C2CCC(=O)N(CC3CCCCC3)C2)CC1` (configuration not stated), “inactive”.
Under `Cc1ccc2c(c1)N(CC(=O)N1CCC(O)CC1)C(=O)CO2` stands “inactive”; under `CC(C)Oc1ccc(C(CC(=O)N2CCOCC2)C(C)C)cc1` (configuration not stated), “inactive”; under `CC(C)c1ccc(N(C(=O)c2ccco2)C(C(=O)NC2CCCC2)c2cccnc2)cc1` (configuration not stated), 9.28 µM (active).
Under `CN(Cc1ccccc1)C(=O)c1cccc(C(=O)N(C)Cc2ccccc2)c1` stands “inactive”; under `CC(C)C(c1nnnn1C1CCCC1)N1CCN(c2ccccc2F)CC1` (configuration not stated), “inactive”; under `O=c1ccc2cc(S(=O)(=O)NCCCc3ccccc3)ccc2[nH]1`, “inactive”.
Turning to `C=CCOc1ccc(/C=C/C(=O)OCC(=O)NC(C)c2ccc(F)cc2)cc1` (configuration not stated), the Potency result is “inactive”.
Turning to `CCN1C(=O)/C(=c2\s/c(=C3\Sc4ccccc4N3C)c(=O)n2C)N(C)C1=S`, the Potency entry was “inactive”.
Under `CCOc1ccc(OCC)c(NC(=O)CN(C)S(=O)(=O)c2cccc3nsnc23)c1` stands 1.17 µM (active).
Under `COCC(=O)N1CCCC(C(=O)c2ccc(C(F)(F)F)cc2)C1` (configuration not stated) stands “inactive”; under `COc1ccccc1NC(=O)CSc1nnc(C)n1CC1CCCO1` (configuration not stated), “inactive”.
Under `Cc1ccc(NS(=O)(=O)c2ccc(F)cc2)nc1` stands “inactive”; under `CS(=O)(=O)Nc1ccccc1N=C(c1ccccc1)c1ccccc1`, “inactive”; under `CCCCC(CC)CNCc1cccn1CCN1CCOCC1` (configuration not stated), 11.7 µM (active).
Take `CC(=O)NCc1ccc(-c2csc(NC(=O)CCCc3nc4ccccc4c(=O)[nH]3)n2)cc1`: the Potency was 9.28 µM (active).
Regarding `CS(=O)(=O)Nc1ccc(C2=NN(S(C)(=O)=O)C(c3cccs3)C2)cc1` (configuration not stated), the Potency entry is “inactive”.
Under `C=CCn1c(-c2ccccc2OCC)n[nH]c1=S` stands “inactive”; under `COc1ccccc1OCCCC(=O)Nc1ccc2c(c1)OCCO2`, “inactive”; under `Cc1cc(C)c2nc(SCCC#N)nc(C)c2c1`, “inactive”.
In the case of `COCCN(Cc1ccccc1)C(=O)Cc1ccc(S(=O)(=O)N2CCOCC2)s1` it was 10.4 µM (active).
With `Cc1ccc(N(CC(=O)Nc2cccc(N(C)S(C)(=O)=O)c2)S(C)(=O)=O)cc1`, the Potency entry was “inactive”.
In the case of `O=C(CCSc1ccccc1)N1CCN(c2ccccc2F)CC1` it was “inactive”; in that of `O=C(CSc1ncccn1)N1CCCC1`, “inactive”; in that of `O=C(c1cccc(S(=O)(=O)Nc2ccccc2Cl)c1)N1CCN(C(=O)c2ccco2)CC1`, “inactive”.
Under `COc1ccc(OC)c(C(=O)NC(CC(N)=O)c2ccc(N3CCC(N4CCCCC4)CC3)c([N+](=O)[O-])c2)c1` (configuration not stated) stands “inactive”; under `CC(C)CNC(=O)C(=O)NCC(c1ccc2c(c1)OCO2)N1CCOCC1` (configuration not stated), “inactive”.
Take `Cc1ccc(CCN2CC(C(=O)NCCc3ccccc3)CC2=O)cc1` (configuration not stated): the Potency result was “inactive”.
In the case of `CCc1cccc(CC)c1NC(=S)NCc1ccc2[nH]c(C)cc2c1` it was 4.65 µM (active).
In the case of `Cc1cccc(NC(=O)C2CCN(C(=O)NC3CCCCC3)CC2)c1` it was “inactive”; in that of `CCN(CC)CCN(C(=O)c1ccc(S(=O)(=O)N2CCOCC2)cc1)c1nc2cc3c(cc2s1)OCCO3`, “inactive”.
Under `CCN1CCCC1CNc1ncnc2c1[nH]c1ccc(F)cc12` (configuration not stated) stands 2.33 µM (active).
As to `c1ccc2c(c1)CCc1snnc1-2`, the Potency result was “inactive”.
In the case of `Cc1ccc2nnn(Cc3cccc(C(C)(C)C)c3O)c2c1` it was 11.7 µM (active); in that of `Cc1ccc(-c2cc(C(=O)Nc3nn[nH]n3)c3ccccc3n2)c(C)c1`, “inactive”.
Consider `Cc1ccc(-c2ccnc3[nH]n(-c4ccccc4)c(=O)c23)cc1`, for which the Potency result was “inactive”.
Under `CC1(C)CC(=O)CC2(C1)NCC(c1ccccc1Cl)c1c2[nH]c2ccccc12` (configuration not stated) stands 10.4 µM (active).
